{"source": "PubChem BioAssay AID1745848", "about": "(National Center for Advancing Translational Sciences (NCATS), 2022)", "note": "Out of some 2,100 compounds screened, about 940 (45%) were called active. Inconclusive results (about 48%) are left out. Calls come from the whole dose curve; as a rule, active = well fitted inhibition curve with a large enough effect; inconclusive = small, poorly fitted or top-dose-only effect; inactive = no such curve, though single readings can be large or run the other way. So high a share suggests a set chosen from earlier hits. The list shows a part of the results. Potency is the fitted concentration of half-maximal effect.", "data": [{"experiment": "Confirmatory qHTS for Inhibitors of ATXN expression; note: nearly all actives have a fitted effect of over 65% in size", "settings": "ATXN2-luciferase reporter cells, luminescence, 24 h; series mostly up to 11.5 µM", "procedure,_shortened": "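A titration, incubated 24 h with reporter cells expressing ATXN2-luciferase. Luminescence (SteadyGlo) gives ATXN2 expression, multiplexed GF-AFC fluorescence gives viability; normalised to DMSO and medium-only wells.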", "values": [{"smiles": "Cc1cnc(NC(=O)CCCc2nc3ccccc3s2)s1", "Potency": "1.41 µM (active)"}, {"smiles": "COc1cc(Br)cc(/C=N/NC(=O)Cc2ccc(C(F)(F)F)cc2[N+](=O)[O-])c1O", "Potency": "10 µM (active)"}, {"smiles": "CC(OC(=O)c1cc(Br)ccc1O)C(=O)Nc1ccc(S(=O)(=O)N2CCCC2)cc1", "note": "(stereo unspecified)", "Potency": "28.2 µM (active)"}, {"smiles": "O=C(CSc1nnnn1-c1ccccc1)Nc1nsc(-c2ccccc2)n1", "Potency": "inactive"}, {"smiles": "Cc1occc1C(=O)N/N=C/c1c(O)ccc2ccccc12", "Potency": "1.78 µM (active)"}, {"smiles": "COc1ccc(N(C(=O)c2snc(C(N)=O)c2N)C(C(=O)NCc2ccc(F)cc2)c2ccc(O)cc2)cc1", "note": "(stereo unspecified)", "Potency": "inactive"}, {"smiles": "CCOc1ccc(/C=N/NC(=O)C(O)c2ccccc2)c(O)c1", "note": "(stereo unspecified)", "Potency": "3.16 µM (active)"}, {"smiles": "Cc1cc(SCC(=O)NN)c2cc(Br)ccc2n1", "Potency": "inactive"}, {"smiles": "Cc1cc(C(=O)N/N=C/c2cc(Br)ccc2OC(=O)c2ccccc2Cl)n[nH]1", "Potency": "3.98 µM (active)"}, {"smiles": "CC[C@]12c3[nH]c4ccc(Cl)cc4c3CCN1C(=O)[C@@H](CC(=O)NCC13CC4CC(CC(C4)C1)C3)C[C@@H]2C(=O)N1CCN(C(=O)C2CC2)CC1", "Potency": "28.2 µM (active)"}, {"smiles": "CCN(CC)S(=O)(=O)c1ccc(N/N=C/c2cc(OC)ccc2O)nc1", "Potency": "0.794 µM (active)"}, {"smiles": "CN(C)CCNCCCNc1c2ccccc2nc2cccc([N+](=O)[O-])c12", "Potency": "0.0891 µM (active)"}, {"smiles": "Cc1[nH]c(=O)c(C(=O)/C=C/c2ccccc2)c2c1CCCC2", "Potency": "7.94 µM (active)"}, {"smiles": "Cc1ccc2c(Cl)cc(Cl)c(O)c2n1", "Potency": "5.62 µM (active)"}, {"smiles": "C/C(=N\\OCC(=O)N/N=C/c1ccccc1O)c1cccs1", "Potency": "12.6 µM (active)"}, {"smiles": "Brc1cnc2nc(SCc3nc4ccccc4[nH]3)[nH]c2c1", "Potency": "2.82 µM (active)"}, {"smiles": "Cc1ccc(-c2cc(-c3ccccc3)nc(NN)n2)cc1", "Potency": "35.5 µM (active)"}, {"smiles": "Cc1cc(Cl)ccc1-c1cc2nc(NCCCN(C)C)n(C)c(=O)c2s1", "Potency": "inactive"}, {"smiles": "Cc1ccc(OCC(O)Cn2c(=N)n(CCN3CCCCC3)c3ccccc32)cc1", "note": "(stereo unspecified)", "Potency": "14.1 µM (active)"}, {"smiles": "COc1cccc(OC)c1C(=O)OCC(=O)NC(=O)NCc1ccccc1", "Potency": "inactive"}, {"smiles": "O=S(=O)([N-]c1nc2ccccc2nc1-[n+]1ccc(Cc2ccccc2)cc1)c1ccc(Br)s1", "Potency": "8.91 µM (active)"}, {"smiles": "O=C(CP(=O)(c1ccccc1)c1ccccc1)N/N=C/c1cc(Br)cc(Br)c1O", "Potency": "1.58 µM (active)"}, {"smiles": "CC(C)C1C(=O)N(Cc2cn(CCC3OCCO3)nn2)CCS(=O)(=O)N1Cc1ccc(-c2ccc(Cl)cc2)cc1", "note": "(stereo unspecified)", "Potency": "31.6 µM (active)"}, {"smiles": "CCNc1ccc(Br)cc(C(=O)/C=C/c2ccccc2Cl)c1=O", "Potency": "inactive"}, {"smiles": "O=C(N/N=C/c1cc(Br)ccc1O)C(c1ccncc1)N1CCOCC1", "note": "(stereo unspecified)", "Potency": "14.1 µM (active)"}, {"smiles": "Cc1cccc(C2=NN(c3ccccc3)[C@H](CO)[C@H]2c2ccc(Cl)cc2)c1", "Potency": "inactive"}]}]}
